Where “and” joins values, the source holds several entries; their conditions need not be identical. Identical values can stand only once. Inconclusive results are not listed. Where a call stands in place of a potency, no number is given. Calls of active or inactive are those of the source. Calls follow the shape of the full dose curve.
Experiment: qHTS assay for small molecule disruptors of the mitochondrial membrane potential - 1 hr assay (AID 651754); also: nearly all actives have a fitted effect of over 35% in size
Conditions: series mostly up to 92.2 µM
From the text: National Center for Advancing Translational Sciences [NCATS]
NIH Chemical Genomics Center [NCGC]
National Institutes of Environmental Health Sciences [NIEHS]
National Toxicology Program [NTP]
Mitochondrial membrane potential (MMP), one of the parameters for mitochondrial function, is generated by mitochondrial electron transport chain that creates an electrochemical gradient by a series of redox reactions. This gradient drives the synthesis of ATP, a crucial molecule for various cellular processes. Measuring MMP in living cells is commonly used to assess the effect of chemicals on mitochondrial function. […] The dye accumulates in the mitochondria of healthy cells as aggregates, with red fluorescence. The mitochondrial potential collapses and the dye can no longer accumulate in the mitochondria and remains in the cytoplasm in monomers, with green fluorescence.
2,000 HepG2 cells in 5 uL/well were dispensed into black, clear-bottom 1536-well plates using a Multidrop Combi (Thermo Scientific) dispenser. The assay plates were incubated overnight at 37C to allow cells to attach to the wells, followed by the transfer of 23 nL compound or DMSO vehicle by a pin tool (Kalypsys). The plates were incubated for 1 hr at 37C and 5% CO2, followed by the addition of 5 uL of 2X Mito-MPS dye (BD Biosciences) into each well using Flying Reagent Dispenser (Aurora Discovery) and then following 30 min incubation at 37C. Fluorescence intensity (490nm excitation and 535nm emission for monomers; and 540nm excitation and 590nm emissions for aggregates) was measured using an Envision plate reader.
Potency is read from the fitted curve at half-maximal effect.

Compound	Potency
ClC(Cl)(Cl)Cl	inactive
Oc1cc(Cl)c(Cl)cc1Cl	47.3 µM (active)
[O]=[Cr](=[O])([OH])[O][Cr](=[O])(=[O])[OH]	inactive
CC(C)(C)c1cc(O)ccc1O	inactive
CC(C)CCON=O	inactive
C[C@H]1CCC[C@H](O)CCCCCc2cc(O)cc(O)c2C(=O)O1	33.5 µM (active)
Clc1ccccc1Cl	inactive
O=C1C=CC(=O)C=C1	inactive
COC1=CC(=O)O[C@@H](/C=C/c2ccccc2)C1	inactive
O=Cc1ccco1	inactive
S=C=S	inactive
C[C@H]1CC[C@@H]2[C@@H](C)[C@H]3[C@H](C[C@H]4[C@@H]5CC=C6CC(O[C@@H]7O[C@H](CO)[C@H](O)[C@H](O[C@@H]8O[C@H](CO)[C@@H](O)[C@H](O)[C@H]8O)[C@H]7O[C@H]7O[C@@H](C)[C@H](O)[C@@H](O)[C@H]7O)CC[C@]6(C)[C@H]5CC[C@]34C)N2C1 (stereo partly specified)	33.5 µM (active)
O=C1CCO1	inactive
CCCCCCCCOC(=O)c1ccccc1C(=O)OCCCCCCCC	inactive
O=CC=O	inactive
O=C/C=C/c1ccccc1	inactive
O=C1C2CC=CCC2C(=O)N1SC(Cl)(Cl)Cl (stereo unspecified)	26.6 µM (active) and 33.5 µM (active)
ClCC1CO1 (stereo unspecified)	inactive
O=[N+]([O-])c1ccccc1	inactive
C=CCN=C=S	inactive
CCCCCl	inactive
ClC=C(Cl)Cl	inactive
O=C(O)C(Cl)(Cl)Cl	inactive
COc1ccc2c(c1OC)C(=O)OC2C1c2cc3c(cc2CCN1C)OCO3 (stereo unspecified)	inactive
[O]=[Cd]	inactive
NNC(N)=O	inactive

Source: PubChem BioAssay (NCATS)
